This is a sample that favours compounds with a hit; in the whole collection about 9.2% have one here.
JMJD2E inh: inhibitors of human JMJD2E histone demethylase; JMJD2E catalytic domain, FDH-coupled NADH fluorescence (FDH is formaldehyde dehydrogenase); B2RXH2; AID 2147; 1.6% of 230,000 active; Potency, µM (doses to about 57.1 µM), without a hit: at the top dose activity change, negative = inhibition, actives largely listed as inhibitors;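 further: 0% = wells with enzyme and -100% = buffer wells without enzyme; nearly all actives have a fitted effect of over 50% in size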
Target sequence (B2RXH2 1-337 limits assumed): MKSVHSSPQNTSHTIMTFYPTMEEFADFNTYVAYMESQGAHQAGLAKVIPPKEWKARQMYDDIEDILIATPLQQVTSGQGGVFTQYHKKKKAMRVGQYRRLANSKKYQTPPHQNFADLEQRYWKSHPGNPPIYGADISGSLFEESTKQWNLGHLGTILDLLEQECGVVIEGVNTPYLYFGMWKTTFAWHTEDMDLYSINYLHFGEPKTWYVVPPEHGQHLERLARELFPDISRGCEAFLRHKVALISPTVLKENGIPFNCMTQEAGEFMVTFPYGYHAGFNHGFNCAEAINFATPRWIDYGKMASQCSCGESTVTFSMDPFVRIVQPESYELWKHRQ
ALDH1A1 inh: inhibitors of human aldehyde dehydrogenase 1A1; Potency, µM (highest dose often 75.3 µM), without a hit: at the highest dose activity, negative = inhibition, most hits filed as inhibitors; P00352; Purified ALDH1A1, NADH fluorescence, propionaldehyde substrate; 7.3% of 220,000 active;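 further: plate controls were no enzyme wells and a reference inhibitor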
HTT cytoprotect: Huntington cell model cytoprotection by ATP luminescence; Potency, µM (titrated, usually from 56.4 µM), without a hit: cytoprotection (ATP increase), actives largely listed as activators; PC12 HTT-Q103 induced, cytoprotection, ATP luminescence, 40 h; 0.14% of 230,000 active; active means well fitted curve in the direction sought with a large enough effect; inconclusive means small, poorly fitted or top-dose-only effect, or another doubt; inactive means no such curve, though single readings can be large; an effect the other way counts as inactive or inconclusive; further: % of control where 0% means no effect; nearly all actives have a fitted effect of over 45% in size
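Stable PC12 Q103-GFP cells in serum-supplemented, phenol red-free DMEM; induction by tebufenozide at 100 nM final; compound dose series; cell viability quantified luminescently from ATP.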
LMNA splice mod: changes lamin A minigene splicing in HeLa cells; Potency, µM (series often up to 46.1 µM), inactives show at the top dose ratio change, negative = inhibition, hits mostly inhibitors; 0.01% of 200,000 active; AID 1487; HeLa LMNA splicing GFP/RFP minigene ratio, 48 h; active means well fitted inhibition curve with a large enough effect in the signal ratio, with a control signal flat, not every such curve was filed as active; inconclusive means small, poorly fitted or top-dose-only effect, or effect the other way, or a change in a side signal; the % refers to the signal ratio; further: on the % scale 0 is the no-effect control and ±100 the full control effect
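S3 HeLa cells stably expressing lamin A-EGFP splicing minigene plus DsRed2, 600 cells/well, 48 h compound exposure at 37C. Laser-scanning cytometry; analysed as GFP (500-530 nm)/RFP (575-640 nm) total intensity ratio; 0.5% DMSO vehicle.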
HPGD block: inhibitors of human 15-hydroxyprostaglandin dehydrogenase (HPGD). P15428. purified HPGD, NADH fluorescence kinetic, PGE2 substrate. Potency, µM, for inactives: at the top dose activity change, negative = inhibition, hits mostly inhibitors. 4.3% of 150,000 active; further: on the % scale 0 is the no-effect control and ±100 the full control effect
Target sequence (P15428 whole entry, looked up): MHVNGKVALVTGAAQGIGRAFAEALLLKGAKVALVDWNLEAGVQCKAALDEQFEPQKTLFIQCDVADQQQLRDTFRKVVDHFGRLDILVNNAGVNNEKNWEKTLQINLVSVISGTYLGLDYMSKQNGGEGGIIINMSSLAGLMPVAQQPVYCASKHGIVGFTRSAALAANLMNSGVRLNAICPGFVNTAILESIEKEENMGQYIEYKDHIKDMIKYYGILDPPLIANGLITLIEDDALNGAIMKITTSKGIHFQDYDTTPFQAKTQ
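20 nM HPGD preincubated 15 min at room temperature with compound in 50 mM Tris-HCl pH 8, 0.01% Tween 20. Started with 1 mM NAD+ and 30 uM prostaglandin E2; NADH fluorescence (360/450 nm) read 5 times over 30-s intervals, last minus first.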
HttQ103 aggreg: mutant huntingtin aggregation inhibition | Potency, µM (series often up to 46.1 µM), for inactives: top-dose activity change, negative = inhibition, most hits filed as inhibitors | AID 1688 | 1.1% of 220,000 active | PC12 HttQ103-GFP aggregates, Acumen cytometry, 40 h; active means well fitted curve in the direction sought with a large enough effect; inconclusive means small, poorly fitted or top-dose-only effect, or another doubt; inactive means no such curve, though single readings can be large; an effect the other way counts as inactive or inconclusive; further: on the % scale 0 is the no-effect control and ±100 the full control effect; nearly all actives have a fitted effect of over 60% in size
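PC12 cells stably carrying ecdysone-inducible HTT exon 1 Q103–GFP were induced with tebufenozide (100 nM final) and treated with library compounds in titration. GFP aggregates in lysates were counted by laser scanning cytometry.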
The depositor's hits bear a star; u = inconclusive; x = no result shown; [ ] = another dose, or the depositor's remark. Unless noted, the call rests on the fitted dose curve; in most records, active means well fitted inhibition curve with a large enough effect (not every such curve was filed as active); inconclusive means small, poorly fitted or top-dose-only effect, or another doubt; inactive means no such curve, though single readings can be large or run the other way. Potency means the concentration at half of the fitted maximal effect.

SMILES	JMJD2E inh	ALDH1A1 inh	HTT cytoprotect	LMNA splice mod	HPGD block	HttQ103 aggreg
COc1ccc(Cn2c(-c3ccc(OC)cc3)nc3c(c(=O)c4ccccc4n3C)c2=O)cc1	0%	0.28µM*	4%[10 µM]	-11%	-3%	17%
CCOCCn1ccc2c(OCC(=O)NCc3ccc(F)cc3)cccc2c1=O	x	x	x	7%[46 µM]	x	x
CC(C)(C)c1ccc(C(=O)CC(Sc2ccc(Cl)cc2)C(=O)O)cc1 (stereo unspecified)	2%	2.5µM*	x	u	x	-27%
CCOC(=O)/C(C#N)=C/c1cc(C)n(-c2ccccc2)c1C	-29%	11µM*	-72%	-17%	-23%	2%[9.22 µM]
CCCCc1cc2c(cn1)=C(OC(=O)C1CCCC1)C(C)(OC(=O)CC)C(=O)C=2 (stereo unspecified)	14%[11.4 µM]	u	7%[10 µM]	u	-3%	x
C[n+]1cc2c3c(ccc2c2ccc4cc5c(cc4c21)OCO5)OCO3	u	7%[20.9 µM]	-98%	u	u	6.3µM*
Cc1ccc(C(C[N+](=O)[O-])Sc2ccc(N)cc2)cc1 (stereo unspecified)	-10%	4µM*	-14%[10 µM]	x	x	2%[9.22 µM]
Cc1ccc(-n2c(CNc3ccc(F)cc3)nnc2SCC(N)=O)cc1	2%	-2%	-35%	u	x	22µM*
CCC(CC)C(=O)c1c[nH]c(C(=O)NCCCN2CCOCC2)c1	5%	3%	-99%	-11%	0%	-9%
CCCCC(=O)OC1CCC2C3CCc4cc(O)ccc4C3CC[C@]12C (stereo partly specified)	-2%	-6%	-68%	u	-29%	9%
NS(=O)(=O)c1ccc(N/N=C/c2ccc(O)c(O)c2O)c([N+](=O)[O-])c1	2.8µM*	x	1%[10 µM]	x	x	-21%[9.22 µM]
O=C(CSc1ccc2ccccc2c1)NCCc1ccc(O)c(O)c1	u	25µM*	-17%	-26%[46 µM]	x	u
O=C(Nc1ccc(OC(F)F)c(Cl)c1)c1cccc(OC(F)F)c1	2%	1%	-90%	13%	-24%	4µM*
CSc1nc(N)c2ncn([C@@H]3O[C@@H](COP(=O)(O)OP(=O)(O)O)[C@@H](O)[C@H]3O)c2n1	x	x	-11%[1.9 µM]	x	x	x
O=C(NNC(=S)Nc1ccc(F)c(Cl)c1)c1ccccc1Br	-3%	13µM*	13%[10 µM]	u	x	u
CC(C)NC(=O)N1CC2(CCN(C(=O)c3cc(C(F)(F)F)cc(C(F)(F)F)c3)CC2)C1	x	7%	-5%	x	-1%	x
CCOC(=O)c1ccc(-n2c(C)ccc2C)cc1	-17%	-5%	5%[0.074 µM]	9%	u	u
C=CCOc1ccccc1CNc1ccc2c(c1)OCCO2	u	u	-168%	x	x	14µM*
O=C1/C(=C/c2cccs2)NC(=S)N1C1CC1	-6%	u	x	2%	16µM*	-3%
O=C(NCCCN1CCOCC1)c1cc(C(=O)C2CCCCC2)c[nH]1	2%	25µM*	-11%[10 µM]	11%[46 µM]	x	-5%
COc1ccc(OCCCC(=O)Nc2nc(-c3ccccn3)cs2)cc1	-13%	32µM*	-4%	-11%[46 µM]	x	6%
N#C/C(=C\c1ccc(N2CCOCC2)o1)C(=O)NC1CCCCC1	-9%	x	16%[10 µM]	x	x	-7%[9.22 µM]
CCN(Cc1ccc(OC)c(F)c1)C(=O)CCl	u	0.35µM*	8%[10 µM]	x	x	u
O=C(NCc1ccc(Cl)cc1)c1ccc(Cl)cc1[N+](=O)[O-]	-1%	6%	-6%	-1%	16µM*	18%
CCCCn1c(=O)nc2n(-c3ccc(C)cc3)c3ccccc3cc-2c1=O	u	u	15%[10 µM]	16%	u	-8%
SMILES	JMJD2E inh	ALDH1A1 inh	HTT cytoprotect	LMNA splice mod	HPGD block	HttQ103 aggreg
S=C(NCc1ccco1)Nc1cc(Cl)c(Cl)cc1Cl	15%	-11%	4%[10 µM]	u	3.2µM*	-7%
O=C(CSc1ccc(-c2ccccc2)nn1)N1CCCCC1	1%	-3%	-34%	-11%[9.22 µM]	x	-19%
O=C(COC(=O)c1cc(-c2cccs2)nn1-c1ccccc1)Nc1ccc(Cl)c([N+](=O)[O-])c1	-3%	u	-2%[10 µM]	-2%	x	-12%
O=C(c1ccc(NS(=O)(=O)c2cccs2)cc1)N1CCN(c2ccccc2Cl)CC1	-13%	u	13%[10 µM]	-22%[46 µM]	x	-24%
O=C(O)c1ccccc1OP(=O)(O)O	u	u	u	-7%	u	-3%
CC1(C)CC(=O)C(C(C#Cc2ccccc2)C2=C(O)CC(C)(C)CC2=O)=C(O)C1	-14%	6.3µM*	-19%	3%	7.9µM*	15%
Cc1ccc(Cc2c(C)[nH]c(=S)[nH]c2=O)cc1	1%	x	28%[10 µM]	x	x	8%[9.22 µM]
Cc1cc(/C=N/NC(=O)c2ccccn2)c(C)n1-c1cccc([N+](=O)[O-])c1	u	u	-94%	14%[9.22 µM]	x	4%
C=C(C)C1Cc2c(C)nn(-c3nc(C)cc(C)n3)c2C1 (stereo unspecified)	-5%	20µM*	-51%	u	-17%	11%
CCCCCCCCCC(=O)NC(CN1CCOCC1)[C@H](O)c1ccccc1 (stereo partly specified)	4%	-8%	x	u	6%	x
CSc1nc2nc3c(cc2c(=O)n1-c1ccccc1)COC(C)(C)C3	u	14µM*	x	20%[46 µM]	x	x
O=C(Cc1ccccc1)NCc1ccc2c(c1)OCO2	2%	-6%	-14%	11%	32µM*	3%[9.22 µM]
Cc1cccc(C)c1-n1c(C)nn(CC#N)c1=O	-19%	3%	-39%	-6%[46 µM]	x	19%
O=C(Nc1ccc(N2CCOCC2)c(Cl)c1)c1ccccc1F	3%	u	-33%	4%	16µM*	27%
C/C(=N/NC(=O)c1cc(O)c(O)c(O)c1)c1ccc([N+](=O)[O-])cc1	-17%	25µM*	x	x	x	34%
CCOCCOc1nc(C)cc(C)c1S(=O)(=O)c1ccccc1C	1%	0%	23%[10 µM]	4%[46 µM]	x	4%
CCOc1cc(/C=C(\C#N)C(N)=O)ccc1OCc1c(C)no[n+]1[O-]	-4%	4%	3%	x	x	1%
CC(C(=O)OCC(=O)c1ccc([N+](=O)[O-])cc1)N1C(=O)C2C3CCC(C3)C2C1=O (stereo unspecified)	0%	3.2µM*	-12%	x	x	-13%
